Reference: PubChem BioAssay (Tox21)
Where “and” joins values, the source holds several entries; their conditions need not be identical. Equal values may be shown once. Results filed as inconclusive are left out. A call without a number means that no potency is given here. The source holds several records for some structures; these can differ, active in one and inactive in another. Calls of active or inactive are those of the source. Calls come from the whole dose curve; as a rule, active = well fitted cell-killing curve with a large enough effect in the repeat runs; inconclusive = weak or mixed curves, or effect the other way; inactive = no such curve, though single readings can be large or run the other way. Positions of bridges follow the written chain, without caps; N, C: chain ends. Non-standard residues stand in square brackets, D forms with d. Residues, ends and D or L forms follow the SMILES beside them. *: point of attachment. X1 = CC[C@@H](C)[C@@H](N)C1=N[C@H](C(=O)*)CS1; d(aIle) = CC[C@H](C)[C@@H](N)C(=O)O; dOrn = NCCC[C@@H](N)C(=O)O

assay: qHTS assay to identify aromatase inhibitors - cell viability counter screen (AID 743084); conditions: MCF-7 aro ERE viability, CellTiter-Fluor, 24 h; series mostly up to 70.3 µM;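 note: cells stimulated with testosterone during compound exposure; nearly all actives have a fitted effect of over 55% in size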
Potency is the fitted concentration of half-maximal effect.

Structure (SMILES)	Potency
C/C(=C\C(=O)OCCCCCCCCC(=O)O)C[C@@H]1OC[C@H](C[C@@H]2O[C@H]2[C@@H](C)[C@H](C)O)[C@@H](O)[C@H]1O	inactive
CC(C)[C@H](NC(=O)[C@H](CC(=O)O)NC(=O)[C@H](CCCCN)NC(=O)[C@@H](N)CCCN=C(N)N)C(=O)N[C@@H](Cc1ccc(O)cc1)C(=O)O (H-RKDVY-OH)	inactive
NC(=O)[C@@H]1CCCN1C(=O)[C@H](Cc1cnc[nH]1)NC(=O)[C@@H]1CCC(=O)N1	inactive
CC[C@H]1OC(=O)[C@H](C)C(=O)[C@H](C)[C@@H](O[C@@H]2O[C@H](C)C[C@H](N(C)C)[C@H]2O)[C@](C)(OC)C[C@@H](C)C(=O)[C@H](C)[C@H]2N(CCCCn3cnc(-c4cccnc4)c3)C(=O)O[C@]12C	inactive and 15 µM (active)
C[N+](C)(C)CCOP(=O)(O)OP(=O)([O-])OC[C@H]1O[C@@H](n2ccc(N)nc2=O)[C@H](O)[C@@H]1O	inactive
Cc1cnc(C(=O)O)c[n+]1[O-]	inactive
C=CC1=C(C(=O)O)N2C(=O)[C@@H](NC(=O)/C(=N/OCC(=O)O)c3csc(N)n3)[C@H]2SC1 (stereo in doubt)	inactive
O=P(O)(O)C(O)(Cn1ccnc1)P(=O)(O)O	inactive
C=CC[N+]1([C@H]2C[C@H]3[C@@H]4CC[C@H]5C[C@H](O)[C@@H](N6CCOCC6)C[C@]5(C)[C@H]4CC[C@]3(C)[C@H]2OC(C)=O)CCCC1	inactive
CC[C@@H](C)[C@@H](N)C1=N[C@H](C(=O)N[C@@H](CC(C)C)C(=O)N[C@@H](CCC(=O)O)C(=O)N[C@@H](C(=O)N[C@@H]2CCCCNC(=O)[C@@H](CC(N)=O)NC(=O)[C@@H](CC(=O)O)NC(=O)[C@@H](Cc3cnc[nH]3)NC(=O)[C@@H](Cc3ccccc3)NC(=O)[C@@H]([C@H](C)CC)NC(=O)[C@@H](CCCN)NC2=O)[C@@H](C)CC)CS1 (X1-LE[d(aIle)][dK][dOrn][dI][dF][dH][dD][dN]; lactam 4-C)	inactive
Nc1cc(Cl)c(NC2=NCCN2)c(Cl)c1	inactive
CCOc1ccc(NC(=S)Nc2ccc(OCC)cc2)cc1	inactive
CCc1ncnc2cc(OC)c(OC)cc12	inactive
Cc1cc(=O)c(C(=O)N[C@@H](C(=O)N[C@@H]2C(=O)N3C(C(=O)O)=C(CSc4nnnn4C)CS[C@H]23)c2ccc(O)cc2)c[nH]1	inactive
CC12CCC(C[N+](C)(CCC[N+](C)(C)C)C1)C2(C)C (configuration not stated)	inactive
CN1C(=O)C[C@@H](C(=O)N[C@@H](Cc2cnc[nH]2)C(=O)N2CCC[C@H]2C(N)=O)NC1=O	inactive
COC(=O)[C@H]1[C@H]2C[C@H]3c4[nH]c5ccccc5c4CCN3C[C@H]2CC[C@@H]1O	inactive
CC[C@@H](C)[C@H](N)C(=O)O	inactive
C/C(=C(/CCO)SSCC1CCCO1)N(C=O)Cc1cnc(C)nc1N (configuration not stated)	inactive

Structure (SMILES)	Potency
C=C(Nc1ccc(OCC)cc1)Nc1ccc(OCC)cc1	inactive
O=C(O)/C=C/C(=O)Nc1ccc(S(=O)(=O)Nc2nccs2)cc1	inactive
CC(C)=CCC/C(C)=C/CC/C(C)=C/CC/C(C)=C/CC1=C(C)C(=O)c2ccccc2C1=O	inactive
CO/N=C(\C(=O)N[C@@H]1C(=O)N2C(C(=O)O)=C(CSc3nc(C)c(CC(=O)O)s3)CS[C@H]12)c1csc(N)n1	inactive
COc1ccc(/C=C/C(=O)O)cc1	inactive
CO/N=C(\C(=O)N[C@@H]1C(=O)N2C(C(=O)[O-])=C(C[n+]3cccc4c3CCC4)CS[C@H]12)c1csc(N)n1	inactive
NCC1CCC(C(=O)O)CC1 (configuration not stated)	inactive
CCN(CC)CCOC[C@H]1O[C@@H](O)[C@H](OCCN(CC)CC)[C@@H](O)[C@@H]1O	inactive
CCC(=O)OC(OP(=O)(CCCCc1ccccc1)CC(=O)N1C[C@H](C2CCCCC2)C[C@H]1C(=O)O)C(C)C (some centres not stated)	inactive
CC(C)=CCC/C(C)=C/CC/C(C)=C/CC/C=C(\C)CC/C=C(\C)CCC=C(C)C	inactive
CCCCCCCCCC(=O)NO	inactive
NCCO/C=C/[C@H](N)C(=O)O	inactive
N=C(N)n1cccn1	inactive
Nc1c(CC(=O)O)cccc1C(=O)c1ccccc1	inactive
Cc1ccc(C(C)(C)c2ccc(C)cc2)cc1	inactive
CO[C@H]1C[C@H](O[C@H]2[C@H](C)[C@@H](O[C@@H]3O[C@H](C)C[C@H](N(C)C)[C@H]3O)[C@@H](C)C[C@]3(CO3)C(=O)[C@H](C)[C@@H](O)[C@@H](C)[C@@H](C)OC(=O)[C@@H]2C)O[C@@H](C)[C@@H]1O	inactive
CC[C@H]1OC(=O)C[C@@H](O)[C@H](C)[C@@H](O[C@@H]2O[C@H](C)[C@@H](O[C@H]3C[C@@](C)(O)[C@@H](O)[C@H](C)O3)[C@H](N(C)C)[C@H]2O)[C@@H](CC=O)C[C@@H](C)C(=O)/C=C/C(C)=C/[C@@H]1CO[C@@H]1O[C@H](C)[C@@H](O)[C@@H](OC)[C@H]1OC	inactive
O=C1c2c(O)cccc2[C@H]([C@@H]2O[C@H](CO)[C@@H](O)[C@H](O)[C@H]2O)c2cc(CO)cc(O)c21	inactive
